# From PubChem BioAssay AID2685 (National Center for Advancing Translational Sciences (NCATS), 2010)
# Screen size: about 320,000 compounds; about 2,100 (0.66%) were called active. Not shown: some 53% with an inconclusive outcome. The call rests on the fitted dose curve; in most records, active means well fitted inhibition curve with a large enough effect in the signal ratio, with a control signal flat (not every such curve was filed as active); inconclusive means small, poorly fitted or top-dose-only effect, or effect the other way, or a change in a side signal; inactive means flat fitted curve, though single readings scatter; the % refers to the signal ratio. Only a selection was taken, and actives are over-represented in it overall.
# Assay: qHTS Assay for Lipid Storage Modulators in Drosophila S3 Cells;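 on cell number change: cells counted by Cell Tracker Red CMTPX staining in the red channel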; on lipid storage change, negative = inhibition: on the % scale 0 is the no-effect control and ±100 the full control effect
# Conditions: BODIPY lipid droplet fluorescence, 18-24 h, cells fed with added oleic acid; cell number change: measured here: cell count max response; series mostly up to 46.1 µM
# How it was run: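 Drosophila S3 cells got compounds at several concentrations plus oleic acid (400 uM solution). Laser-scanning cytometry with 488 nm excitation read lipid droplets at 500-530 nm and cells at 575-640 nm. Percent activity was relative to 20 uM Triacsin C.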
# Potency means the concentration at half of the fitted maximal effect.
Structure (SMILES),Potency,cell number change,outcome,"lipid storage change, negative = inhibition"
Cc1ccc2cccc(Oc3nnnn3-c3ccccc3)c2n1,inactive,10.6%,–,–
O=S(=O)(NCc1ccccc1Cl)c1ccc(-n2cccn2)cc1,16.4 µM (active),-0.567%,–,–
CCC1Sc2ccc(S(=O)(=O)CCC(=O)Nc3ccc(OC(F)(F)F)cc3)cc2NC1=O (stereo not given),inactive,2.14%,–,–
CCN(CC(=O)Nc1ccccc1C(F)(F)F)C(=O)c1ccc(=O)n(Cc2ccccc2)n1,inactive,22.5%,–,–
CCCCn1c(=N)n(CC(=O)O)c2ccccc21,inactive,-0.932%,–,–
CC(=O)N1CCN(c2ccc(NC(=O)c3ccc(N4CCCC4)c([N+](=O)[O-])c3)cc2Cl)CC1,inactive,–,–,–
COc1ccc(NC2CCCN(C(=O)CCOc3ccccc3)C2)cc1 (stereo not given),inactive,2.67%,–,–
CCCCC(=O)NC(c1ccccc1OC)c1ccc2cccnc2c1O (stereo not given),inactive,-24%,–,–
COc1ccc(C(C)NC(=O)c2ccc([N+](=O)[O-])cc2)cc1OC (stereo not given),inactive,5.72%,–,–
Cc1c(C(=O)NCC2CCCO2)oc2ccc(S(=O)(=O)N3CC(C)CC(C)C3)cc12 (stereo not given),–,–,–,16.1% [at 9.22 µM] (inactive)
CCOC(=O)c1cc(C(=O)NN)c(=O)[nH]c1C,inactive,-9.94%,–,–
COc1ccc(OC)c2sc(NC(=O)c3ccc(S(=O)(=O)N4CCOCC4)cc3)nc12,inactive,4.36%,–,–
N=c1c(C(=O)NCc2ccccc2)cc2c(=O)n3ccccc3nc2n1CCCN1CCOCC1,inactive,-5.03%,–,–
O=C(CN1C(=O)NC(Cc2ccccc2)C1=O)Nc1ccccc1 (stereo not given),inactive,–,–,–
Cn1c(SCC(=O)NCc2ccco2)nnc1-c1ccccc1,inactive,-3.55%,–,–
CCC(=O)N1CCN(c2ccc(Cl)cc2NC(=O)c2ccc([N+](=O)[O-])o2)CC1,5.8 µM (active),-10.1%,–,–
CC(C)CN(C(=O)CCC(=O)OCC(=O)N(C)c1ccccc1)c1c(N)n(CC(C)C)c(=O)[nH]c1=O,inactive,–,–,–
CCS(=O)(=O)c1ccc2c(c1)NC(=O)C(CCO)O2 (stereo not given),inactive,7.6%,–,–
COc1cccc(NC(C)(C)c2nnnn2-c2c(C)cccc2C)c1,inactive,12.6%,–,–
COc1ccc(N(C)S(=O)(=O)c2cccc(C(=O)Nc3nc(C)c(C(C)=O)s3)c2)cc1,1.16 µM (active),–,–,–
COc1cc(C(=O)N2CCN(C(=O)C3CC3)CC2)cc(OC)c1OC,14.6 µM (active),0.295%,–,–
COc1cccc(N2CCN(CC(=O)Nc3ccnn3C3CCCC3)CC2)c1,10.3 µM (active),-10.7%,–,–
NC(=O)c1nsc(C(=O)N(CC(=O)NC2CCCC2)c2ccc(F)c(Cl)c2)c1N,0.116 µM (active),-7.14%,–,–

Structure (SMILES),Potency,cell number change,outcome,"lipid storage change, negative = inhibition"
COCC(=O)Nc1ccc(C(C)C)cc1,inactive,24.3%,–,–
CCOc1ccc(-n2c(SCC(=O)NCc3ccco3)nnc2-c2c[nH]c3ccccc23)cc1,inactive,–,–,–
O=C(CCCN1C(=O)/C(=C/c2cccs2)SC1=S)NNC(=O)c1ccncc1,inactive,21%,–,–
Cc1cc(C=O)c(C)n1-c1cccc(C(=O)O)c1,inactive,7.64%,–,–
CCN1C(=O)N(c2ccc(C(C)=O)cc2)S(=O)(=O)c2ccccc21,inactive,7.75%,–,–
Cc1cc(C)n(-c2nnc(C)n2/N=C/c2ccccc2O)n1,18.4 µM (active),-5.58%,–,–
O=C1c2ccccc2C(=O)c2c1cccc2N1CCN(Cc2ccccc2)CC1,18.4 µM (active),–,–,–
CCCCN(c1ccccc1)c1ncnc2nc[nH]c12,inactive,0.284%,–,–
Cc1nc2sc(C(=O)OCC(=O)N3c4ccccc4CC3C)c(C)c2c(=O)[nH]1 (stereo not given),inactive,19.4%,–,–
COc1ccc(-c2nc(SCC(=O)NC3CCCCC3)n[nH]2)cc1,inactive,-21.7%,–,–
CC(=O)N/N=C(\C)CC(=O)Nc1cccc(C(F)(F)F)c1,inactive,5.44%,–,–
COc1ccc(CCNc2c(C=O)c(=O)[nH]c3ccccc23)cc1OC,inactive,–,–,–
Cc1nn(C)c(C)c1/C=N/NC(=O)CCn1nc(C)c([N+](=O)[O-])c1C,inactive,-10.6%,–,–
COc1ccc(NC(=O)C2CCCN(C(=O)Nc3ccc(OC)cc3)C2)cc1 (stereo not given),1.03 µM (active),16.7%,–,–
C/C(=N\NS(=O)(=O)c1ccc([N+](=O)[O-])cc1)c1c[nH]c2ccccc12,inactive,-0.495%,–,–
Cc1ccccc1OCC(=O)OCC(=O)NC1CCCCCC1,–,-24.2%,inactive [at 0.0737 µM],–
CCN1CCN(c2nc3sc4c(c3c(=O)n2-c2ccc(OC)cc2)CCCCC4)CC1,inactive,-9.24%,–,–
CCOC(=O)CN1C(=O)SC(Nc2ccc(C)cc2)C1=O (stereo not given),inactive,0.723%,–,–
COc1ccc(OC)c(S(=O)(=O)NC2CC2)c1,inactive,-2.27%,–,–
O=C(CN1C(=O)NC2(CCc3ccccc32)C1=O)c1ccccc1 (stereo not given),inactive,29.9%,–,–
CCOc1ccccc1N(CC(=O)OC)S(=O)(=O)c1ccccc1,inactive,1.61%,–,–
COc1ccc(NC(=O)[C@@H](NC(=O)c2ccccc2)C(C)C)cc1S(=O)(=O)N1CCCCC1,inactive,-2.25%,–,–
C=CCn1c(=O)c(C(=O)Nc2ccccc2O)c(O)c2ccccc21,inactive,3.13%,–,–

Structure (SMILES),Potency,cell number change,outcome,"lipid storage change, negative = inhibition"
N#C/C(=C\c1ccc(Oc2ccc(C(F)(F)F)cc2[N+](=O)[O-])cc1)c1nc2ccccc2[nH]1,inactive,-10.6%,–,–
CC12CN3CC(C)(CN(C1)C3c1ccc(F)cc1)C2 (stereo not given),0.731 µM (active),-6.72%,–,–
O=C(COc1ccccc1)NCc1ccccc1,inactive,–,–,–
CC1CN(C(=O)c2cc3c(=O)n4ccccc4nc3n2C)CC(C)O1 (stereo not given),inactive,15.1%,–,–
CCOC(=O)C1CCN(C(=O)Cn2cnc3sc(C)c(S(=O)(=O)N4CCOCC4)c3c2=O)CC1,inactive,1.25%,–,–
O=C(CCl)Nc1ccc(N=Nc2ccccc2)cc1,5.8 µM (active),-14.8%,–,–
O=C(O)COc1c(-c2ccccc2)oc2ccccc2c1=O,23.1 µM (active),10.5%,–,–
Cc1noc(C)c1S(=O)(=O)N1CCC(C(=O)Nc2ccc(OC(F)(F)F)cc2)CC1,18.4 µM (active),-15.1%,–,–
Cc1ccc(-c2nc(CSc3nc4ccccc4c(=O)n3C)cs2)cc1,inactive,13.2%,–,–
O=C(CCS(=O)(=O)c1ccccc1)Nc1ncc([N+](=O)[O-])s1,4.61 µM (active),-3.6%,–,–
COc1ccc(COC(=O)c2cccc(S(=O)(=O)N3CCCC3)c2)cc1F,–,-0.63%,inactive [at 0.369 µM],–
O=C(C1CCN(S(=O)(=O)c2ccccc2F)CC1)N1CCN(Cc2ccc3c(c2)OCO3)CC1,inactive,-10.8%,–,–
CCN(CC)C(=O)c1ccc2nc(-c3ccccc3)c(-c3ccccc3)nc2c1,inactive,-0.854%,–,–
NC(=O)c1c(NC(=O)c2ccccc2F)sc2c1CCCC2,1.64 µM (active),-10.7%,–,–
COc1cccc(/C=N/N(C)C2=NS(=O)(=O)c3ccccc32)c1O,inactive,12.6%,–,–
CCOC(=O)COc1ccccc1C1Nc2ccccc2C(=O)N1c1cccc(Cl)c1 (stereo not given),inactive,2.87%,–,–
CCCNc1c(F)c(F)c2c(C)c3ccccc3nc2c1F,14.6 µM (active),13.7%,–,–
COCC(=O)Nc1cc(=O)n(C)c(=O)n1C,inactive,–,–,–
CS(=O)(=O)Oc1ccc(/C=C2\C(=N)N3N=C(CC(=O)N4CCOCC4)SC3=NC2=O)cc1Cl,inactive,6.05%,–,–
COc1ccc(C(=O)/C=C/Nc2ccc(S(=O)(=O)Nc3nc(C)cc(C)n3)cc2)c(OC)c1,inactive,26.5%,–,–
O=C(CCNS(=O)(=O)c1ccccc1F)N1CCN(Cc2ccccc2)CC1,inactive,–,–,–
Cc1cccc(-c2nc(CN3CCCC(C(=O)NC4CCCCCC4)C3)c(C)o2)c1 (stereo not given),inactive,2.33%,–,–
COc1cc(NC(=O)c2ccc3nsnc3c2)cc(OC)c1OC,inactive,3.44%,–,–

Structure (SMILES),Potency,cell number change,outcome,"lipid storage change, negative = inhibition"
CCOC(=O)CCN,inactive,3.17%,–,–
O=C(Nc1ccc(F)cc1)C(c1ccccc1)N1CCN(C(=O)c2ccco2)CC1 (stereo not given),inactive,–,–,–
CCOc1ccc(OCCN2CCCCC2)cc1,inactive,-0.326%,–,–
Cc1c(C)c(C)c(S(=O)(=O)NCCC(=O)N2CCN(Cc3ccc(C#N)cc3)CC2)c(C)c1C,inactive,10.7%,–,–
O=C(/C=C/c1cccc([N+](=O)[O-])c1)c1ccco1,4.11 µM (active),-29.8%,–,–
COc1ccc(CNC(=O)CN2c3ccccc3S(=O)(=O)c3ccccc32)cc1,inactive,–,–,–
COc1cc(C(=O)NC(c2ccccc2)c2ccccc2)cc(Cl)c1OC,inactive,14.2%,–,–
CCCCN(C(=O)c1cccc(S(=O)(=O)N2CC(C)OC(C)C2)c1)c1c(N)n(CC(C)C)c(=O)[nH]c1=O (stereo not given),inactive,–,–,–
COCCCNC(=O)c1ccccc1-c1cc(C)no1,inactive,-2.62%,–,–
O=C(OCC(=O)N1CCOCC1)c1c(Cl)ccc(Cl)c1Cl,inactive,–,–,–
O=C(NCCCN1CCOCC1)C(=O)NCCc1ccccc1,inactive,-0.52%,–,–
COc1cccc(C(=O)NCc2nnc(SCC(=O)Nc3nccs3)n2-c2cccc(C)c2)c1,inactive,-7.27%,–,–
O=C(N/N=C/c1ccco1)C12CC3CC(CC(C3)C1)C2,inactive,-15.4%,–,–
COc1ccc(CCNC(=O)C2CC=CCC2C(=O)O)cc1 (stereo not given),inactive,23.9%,–,–
O=C(c1ccccc1Oc1ccccc1)N1CCN(c2ccc(F)cc2)CC1,inactive,14.1%,–,–
Cc1ccc(-n2ncc3c2CC(C)(C)CC3NC(=O)CCn2cncn2)cc1 (stereo not given),inactive,-18.7%,–,–
CN1CCC(NC(=O)Nc2ccc(Br)cc2)CC1,inactive,-12.5%,–,–
Cc1noc(C)c1S(=O)(=O)N1CCC(C(N)=O)CC1,inactive,-15.5%,–,–
O=C(CC1C(=O)NCCN1Cc1c(F)cccc1Cl)NCCCn1ccnc1 (stereo not given),inactive,8.35%,–,–
Cc1cccc(C(=O)Nc2ccc(N3CCN(S(C)(=O)=O)CC3)cc2)c1,inactive,1.55%,–,–
O=C(C1=C(O)C(=O)N(CC2CCCO2)C1c1cccc(O)c1)c1ccco1 (stereo not given),inactive,-19.7%,–,–
